Laboratory results taken from PubChem BioAssay.

Molecular target: Neurogenic locus notch homolog protein 3 (Homo sapiens) (UniProt Q9UM47)
Assay: NOTCH3 binders on small-molecule microarray, primary screen, biochemical, 635/667 nm fluorescence (AID 1096)
Settings: NOTCH3 binding, 635 nm fluorescence, higher = more signal

Sequence of Neurogenic locus notch homolog protein 3 (Homo sapiens) (Q9UM47 whole entry, looked up): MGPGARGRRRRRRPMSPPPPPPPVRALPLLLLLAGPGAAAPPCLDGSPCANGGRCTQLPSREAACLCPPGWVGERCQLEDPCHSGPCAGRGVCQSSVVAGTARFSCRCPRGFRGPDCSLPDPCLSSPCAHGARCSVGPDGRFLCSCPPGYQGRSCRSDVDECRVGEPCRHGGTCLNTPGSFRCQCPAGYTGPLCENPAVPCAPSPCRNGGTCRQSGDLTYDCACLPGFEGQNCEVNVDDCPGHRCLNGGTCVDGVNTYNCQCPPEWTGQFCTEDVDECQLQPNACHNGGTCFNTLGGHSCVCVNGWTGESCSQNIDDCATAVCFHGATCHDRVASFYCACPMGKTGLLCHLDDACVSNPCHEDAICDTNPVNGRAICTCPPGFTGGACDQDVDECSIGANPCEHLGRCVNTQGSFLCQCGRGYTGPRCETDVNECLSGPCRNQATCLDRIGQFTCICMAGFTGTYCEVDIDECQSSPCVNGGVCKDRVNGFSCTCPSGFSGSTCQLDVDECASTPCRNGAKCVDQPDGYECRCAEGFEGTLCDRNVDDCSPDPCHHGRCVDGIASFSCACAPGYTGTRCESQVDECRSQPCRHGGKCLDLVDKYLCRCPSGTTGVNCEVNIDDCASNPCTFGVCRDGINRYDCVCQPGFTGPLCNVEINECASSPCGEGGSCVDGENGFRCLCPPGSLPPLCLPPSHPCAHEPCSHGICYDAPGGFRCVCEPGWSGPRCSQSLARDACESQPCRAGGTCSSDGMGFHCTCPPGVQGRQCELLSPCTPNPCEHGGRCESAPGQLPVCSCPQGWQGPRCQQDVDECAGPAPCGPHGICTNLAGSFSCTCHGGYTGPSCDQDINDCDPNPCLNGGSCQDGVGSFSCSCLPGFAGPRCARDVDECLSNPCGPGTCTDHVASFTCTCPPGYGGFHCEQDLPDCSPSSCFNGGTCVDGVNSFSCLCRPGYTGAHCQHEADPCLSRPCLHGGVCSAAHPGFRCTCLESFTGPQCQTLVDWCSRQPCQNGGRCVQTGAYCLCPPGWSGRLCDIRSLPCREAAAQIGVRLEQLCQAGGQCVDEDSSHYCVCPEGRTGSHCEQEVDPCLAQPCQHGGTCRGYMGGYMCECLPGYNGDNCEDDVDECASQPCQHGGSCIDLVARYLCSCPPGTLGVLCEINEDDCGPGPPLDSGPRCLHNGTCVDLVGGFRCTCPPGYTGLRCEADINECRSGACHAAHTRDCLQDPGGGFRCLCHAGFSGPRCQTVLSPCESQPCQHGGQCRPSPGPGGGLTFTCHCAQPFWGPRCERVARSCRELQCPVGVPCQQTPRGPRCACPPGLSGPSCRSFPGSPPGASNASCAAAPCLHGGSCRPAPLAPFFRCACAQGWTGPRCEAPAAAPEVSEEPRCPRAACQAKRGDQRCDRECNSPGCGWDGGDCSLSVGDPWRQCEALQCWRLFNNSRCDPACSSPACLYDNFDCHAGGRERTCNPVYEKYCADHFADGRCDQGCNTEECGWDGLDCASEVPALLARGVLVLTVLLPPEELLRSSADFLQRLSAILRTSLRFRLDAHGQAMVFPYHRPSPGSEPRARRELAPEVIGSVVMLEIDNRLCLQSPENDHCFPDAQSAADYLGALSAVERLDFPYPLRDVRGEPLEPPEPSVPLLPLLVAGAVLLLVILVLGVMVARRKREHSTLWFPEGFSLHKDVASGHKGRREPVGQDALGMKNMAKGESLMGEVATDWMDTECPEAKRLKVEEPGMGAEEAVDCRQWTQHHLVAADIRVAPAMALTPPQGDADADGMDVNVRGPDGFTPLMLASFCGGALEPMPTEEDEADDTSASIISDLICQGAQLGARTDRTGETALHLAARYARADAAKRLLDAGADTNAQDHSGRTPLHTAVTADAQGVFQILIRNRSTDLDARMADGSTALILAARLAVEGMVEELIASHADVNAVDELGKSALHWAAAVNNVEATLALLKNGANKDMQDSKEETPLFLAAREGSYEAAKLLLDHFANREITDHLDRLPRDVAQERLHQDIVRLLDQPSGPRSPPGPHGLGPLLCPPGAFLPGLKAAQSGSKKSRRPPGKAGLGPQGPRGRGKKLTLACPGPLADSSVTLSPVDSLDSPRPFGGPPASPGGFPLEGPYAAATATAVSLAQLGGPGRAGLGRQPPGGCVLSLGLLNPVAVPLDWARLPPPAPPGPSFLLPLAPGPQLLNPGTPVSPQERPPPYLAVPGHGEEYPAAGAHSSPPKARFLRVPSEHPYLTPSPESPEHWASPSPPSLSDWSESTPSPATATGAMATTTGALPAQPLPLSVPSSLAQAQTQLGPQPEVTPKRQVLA

SMILES	composite z-score
CCCN1C(=O)[C@]2(Cc3ccccc31)N=C(c1ccc(OCCCO)cc1)O[C@@H]2c1ccccc1	1.03
C[N+](C)(C)CCCCCCNC(=O)[C@@H]1C[C@@H]2C(=O)N3CCC[C@H]3C(=O)N2[C@@H]1c1ccc(O)cc1	1.03
CCOC(=O)C[C@H]1[C@H](OC(=O)c2ccc(C(=O)c3ccccc3)cc2)[C@@H](NC(=O)CC(C)C)c2cc(OCCCO)ccc2N1C(=O)c1ccccc1	0.961
CC1CC/C=C\[C@H]2OC34C=CCN(C(C)C)C(=O)[C@H]3N(CCO)C(=O)[C@@H]4C2C(=O)O1 (some centres undefined)	-0.355
[N-]=[N+]=Nc1ccccc1C[C@]1(C(=O)N2CCOCC2)COC(c2ccc(OCCCO)cc2)=N1	1.06
CCCCCCc1nc(Cc2cc(OC)c(OC)c(OC)c2)cc2c1[Si](C(C)C)(C(C)C)OC2	-0.0693

Tested on: not listed separately
Assay: small-molecule microarray binders of probe aEGFR, primary screen, biochemical, biotinylated probe, 635/667 nm fluorescence (AID 1097);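 note: probe is a biotinylated anti-EGFR antibody binding compounds printed on slides; score combines fluorescence near 667 nm and signal to noise of each spot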
Settings: higher = more signal

SMILES	composite z-score
CO[C@H]1O[C@H](CO)[C@@H](OC(=O)Nc2ccc3c(c2)OCO3)[C@H](OC(=O)Nc2ccc3c(c2)OCO3)[C@@H]1OC(=O)Nc1ccc2c(c1)OCO2	-0.039
CCCC1(C(=O)OC)C=C2C(=C(C)C(=O)C2C)CN1 (centres undefined)	-0.0828
CO[C@H]1O[C@H](CO)[C@@H](OC(=O)Nc2ccccc2)[C@H](OC(=O)c2cc3ccccc3[nH]2)[C@H]1OC(=O)c1cc2ccccc2[nH]1	0.0153
O=C1O[C@H](c2ccccc2)[C@H](c2ccccc2)N2[C@H]1[C@@H](C(=O)O)[C@]1(C(=O)Nc3ccc(C#CCCO)cc31)[C@H]2c1ccccc1OCCO	-0.204
CCCCC[C@H]1OC[C@@]23C=C(Br)[C@@H](CC12)[C@@]1(CO1)C3=O (some centres undefined)	-0.122
CCCCN1CC=CC23O[C@@H]4/C=C\CCC(C)OC(=O)C4[C@H]2C(=O)N(CCCO)[C@@H]3C1=O (some centres undefined)	-0.217
CC[C@@H]1C=C(C(=O)O)[C@H](c2ccc(C#N)cc2)N1S(=O)(=O)c1ccc(C)cc1	0.122
O=C1[C@H]2C=C(I)[C@H](C[C@@H]2OCCOCCO)[C@@]12CO2	-0.027
COCCOC(=O)N1C(=O)[C@@]2(c3cc(C#CC4=CCCCC4)ccc31)[C@H](C(=O)Nc1nc3ccccc3s1)[C@H]1C(=O)O[C@H](c3ccccc3)[C@H](c3ccccc3)N1[C@@H]2c1ccc(O)cc1	-0.0975
COc1ccc([C@H]2OC[C@@H]3C[C@H](Cc4ccccc4)C(=O)N32)cc1	-0.0978
NC(=O)NCC#Cc1ccc2c(c1)[C@]1(C(=O)N2)[C@H](c2ccccc2OCCO)N2[C@H](c3ccccc3)[C@H](c3ccccc3)OC(=O)[C@H]2[C@@H]1C(=O)O	-0.185
CC1CC/C=C\[C@H]2OC34C=CCN(c5ccc(Cl)cc5)C(=O)[C@H]3N(C(C)CO)C(=O)[C@]4(C)C2C(=O)O1 (some centres undefined)	-0.173
CCOC(=O)C1=C[C@@H](C(C)C)N(S(=O)(=O)c2ccc(C)cc2)[C@H]1c1ccc(C(F)(F)F)cc1	-0.0122
OCCCC1=CC(c2ccc(CN3CCCC3)cc2)N(Cc2cc3c(cc2Br)OCO3)CC1 (centres undefined)	0.0617
CCCCCCCCCC(O)C1C=CC2C(=O)N(c3ccccc3)C(=O)C2N1Nc1cc(OC)c(OC)c(OC)c1 (centres undefined)	-0.0978
COCCCNC(=O)[C@@]1(CCC(=O)OC(C)(C)C)N=C(c2ccc(OCCCO)cc2)O[C@H]1c1ccccc1N=[N+]=[N-]	0.458
COc1cc(OC)c(C(O)C2C=CC3C(=O)N(Cc4ccccc4)C(=O)C3N2n2cnnc2)cc1Br (centres undefined)	-0.0343
C[N+](C)(C)CCCC[C@@H]1NC(=O)[C@@H]2C[C@H](C(=O)NCCCCCCN)[C@H](c3cccc(OCCO)c3)N2C1=O	0.617
O=C1C2C=CC(C(O)C3CC=CCC3)N(Nc3ccccc3)C2C(=O)N1c1ccccc1 (centres undefined)	0.153
C=CCNC(=O)[C@H]1[C@@H]2C(=O)O[C@@H](c3ccccc3)[C@@H](c3ccccc3)N2[C@@H](c2ccccc2OCCO)[C@]12C(=O)N(C(=O)OCCOC)c1ccc(C#CC3(O)CCCCCC3)cc12	-0.0455
COCCOC(=O)N1C(=O)[C@@]2(c3cc(C#CC4=CCCCC4)ccc31)[C@H](c1ccccc1OCCO)N1[C@H](c3ccccc3)[C@H](c3ccccc3)OC(=O)[C@H]1[C@@H]2C(=O)NC[C@H](O)c1ccccc1	-0.0476
CCCC[C@@H](O)C1=C(COc2ccccc2)C[C@H]2C(=O)N(Cc3ccccc3)C(=O)[C@H]2[C@H]1CO	-0.0828
O=C1OCCC/C=C\[C@H]2OC34C=CCN(c5ccc6ccccc6c5)C(=O)[C@H]3N(CCO)C(=O)[C@@H]4C12 (some centres undefined)	-0.335
